107 compounds from ChEMBL document CHEMBL4513216, “Probing the Open Global Health Chemical Diversity Library for Multistage-Active Starting Points for Next-Generation Antimalarials” (ACS Infect Dis, 2020) can be followed below.

SMILES strings stand for the structures. In all, about 69,000 compounds went through this assay and about 8,600 (12%) showed an effect of 50% or more. Many of the other results were omitted from the sample, so strong results are more common in it than they were.

The subject of the assay is Plasmodium berghei. The experiment in a line: Screen against P. berghei liver stage (PbLuc), transformed with Luciferase, at 10uM. Format: functional, HepG2. Conditions: tested at 10 uM.
In the case of `Cn1c(=O)[nH]c(=O)n2c(CC(=O)Nc3ccccc3)cnc12`, the INHIBITION was 32.5%.

With `COc1ncccc1CNC(=O)Nc1cccnc1N1CCCC1`, the INHIBITION is on record as 43.3%.

Turning to `CCC(CNC(=O)c1ccc(C(N)=O)cc1)Oc1cccc(F)c1` (configuration not stated), the INHIBITION was 33.2%.

`O=C1Nc2ccccc2CC12CCN(CCO)C2` (configuration not stated): the INHIBITION amounted to -36.2%. Then `COc1cc(CNCc2c(C)nn(C)c2N(C)C)ccc1C`, with 30.8%.

On to `CC(C)NC(=O)N1CCN(CC2CC2)CC2(CNC(=O)C2)C1` (configuration not stated), for which the INHIBITION was 69.6%.

`Cc1csc(C(=O)N2CCCC(c3[nH]ncc3S(C)(=O)=O)C2)c1` (configuration not stated): the INHIBITION is given as 27.8%. Regarding `O=S(=O)(NCCCn1cncn1)c1ccc2c(c1)CCCC2`, the INHIBITION is 50.4%. With `COc1ccc(F)c(-c2nccn2CCN2CCCC2)c1`, the INHIBITION is 18.2%. Then `CNC(=O)c1cc2c(nc1NCC(C)C)CCN(S(=O)(=O)N(C)C)CC2`, with -23.4%; and `O=C1COC2(CCN(CC3CC3)CC2)CN1c1ccsc1`, with 78.8%; and `COc1ccc(CN2CCC3(CCCN(C)C3=O)C2)c(OC)c1C` (configuration not stated), with 5.75%. The figure for `Cc1ccccc1-n1cc(CNC(=O)CC2C(=O)NCCN2C)cn1` (configuration not stated) is 4.68%; for `CCC(CC)C(=O)N(C)CC(=O)Nc1ccc(Br)cn1` it is 21.5%. The figure for `Cc1[nH]c2ccccc2c1CCNc1ncnc2c1CCNCC2` is 72.1%; for `CS(=O)(=O)c1cccc(C(=O)NCCCN2CCc3ccccc3C2)c1` it is 56.4%.

Regarding `Cc1cccc(C(C(=O)NC(C)(C)CN2CCCC2)N(C)C)c1` (configuration not stated), the INHIBITION came out at -13.2%. Then `COCCN1CCC2(CC1)CC(c1cccnc1)C(=O)N2C` (configuration not stated), with 26.5%.

As to `Cc1noc(C)c1CCC(=O)NCC1(O)CCCN(c2ccccn2)C1` (configuration not stated), the INHIBITION came out at 30.4%. Then `Cn1ccnc1CN1CC[C@@H](NS(C)(=O)=O)[C@@H]1Cc1cccnc1`, with 13.6%. The figure for `O=c1oc2ccccc2n1CCN(CC1CCOC1)C1CC1` (configuration not stated) is 51.3%; for `Clc1ccc2c(c1)C=C(CNC1CCc3ncnn3C1)CO2` (configuration not stated) it is 51.8%. The figure for `COC[C@H]1CC[C@H]2[C@H](CCN2S(=O)(=O)Cc2ccccc2)O1` is -34.6%; for `O=C(c1cncc2ccccc12)N1CCC[C@@H]1CO` it is -10.6%; for `Cc1nc(C)n(CCNC(=O)C2(C)CC(c3ccccc3)=NO2)n1` (configuration not stated) it is 23%. In the case of `COC(=O)CCC(=O)N1CCc2[nH]nc(-c3ccc(F)c(F)c3)c2C1`, the INHIBITION amounted to 15.9%. The figure for `CCCS(=O)(=O)N1C[C@@H]2C[C@H](C(=O)N3CCOCC3)[C@H](C1)O2` is -19.6%.

`O=C(CCc1ccc2c(c1)CCO2)Nc1nnn[nH]1`: the INHIBITION was 28.6%.

Consider `Nc1cc(-c2nccnc2N2CCCC2)c2cc[nH]c2n1`, for which the INHIBITION is 58.3%. Consider `N#Cc1ccc(SCCC(=O)NC(N)=O)cc1`, for which the INHIBITION stood at -33.4%. The figure for `CCC(C)(N)c1nc(C(C)C)cc(=O)[nH]1` (configuration not stated) is -4.35%; for `CSCC(=O)N[C@H]1CC[C@H](Nc2nccc(-c3cccnc3)n2)C1` it is 49.7%; for `COCCN1CCCC(c2ncc(C(=O)N(C)C)c(C)n2)C1` (configuration not stated) it is 9.98%. As for `Cc1c(C(=O)NCC(C)C)nnn1-c1cccc2c1CCN(C)C2`, the INHIBITION was 56.1%. Then `Cc1cn[nH]c1C1COCCN1C(=O)c1cc(F)ccc1F` (configuration not stated), with 22.8%; and `Cc1c(Cl)cc(C(=O)N(CCO)Cc2nccn2C)cc1Cl`, with -8.47%. Then `CCC1=N[C@@]2(CC[C@@H]3CN(Cc4ccccc4F)C[C@@H]32)C(=O)N1`, with 10.5%.

For the compound `O=C(NC[C@H]1OC[C@@H](NC2CCC2)[C@@H]1O)c1cccs1`, the INHIBITION is reported as 18.4%. The figure for `O=C1NCCCc2[nH]c(Cc3cccc(Cl)c3)nc21` is 32%; for `Cc1c[nH]c(CN2CCCCC2CCN(C)C)c(C)c1=O` (configuration not stated) it is 38.8%; for `O=C1CC(c2ccc(F)cc2)Cc2[nH]c(=O)c(C(=O)O)cc21` (configuration not stated) it is -67.9%.

As for `CC(C)(CNC(=O)COc1cccc(F)c1)C(N)=O`, the INHIBITION is 46.75%. Then `CCCS(=O)(=O)N1CCC2(CC1)CN(C(=O)N(C)C)c1ccccc12`, with 10.7%; and `CC(C)(C)c1n[nH]c(C2CN(CCc3ccncc3)CCO2)n1` (configuration not stated), with 57.5%; and `Cc1c[nH]c(C2CCCN(Cc3cccc(C(=O)O)c3)C2)n1` (configuration not stated), with 6.26%. On to `CN(C)S(=O)(=O)N1C[C@H]2CCC[C@@]2(COCC2CCOCC2)C1`, for which the INHIBITION was found to be 40.8%. For the compound `N#Cc1cccc(CN(CCO)Cc2ccsc2)c1`, the INHIBITION is reported as 33.4%. Then `CCCN1CCCn2c(nc(CNC(=O)c3cnoc3C)cc2=O)C1`, with 9.63%; and `CC1CCN(Cn2nc(-c3ccc(F)cc3)oc2=O)CC1`, with 9.25%; and `CC(=O)N1CCc2[nH]nc(C(=O)N3CC=CC3)c2C1`, with 23.1%. Then `O=S(=O)(N1CCOCC1)N1CCCC(c2ccccn2)C1` (configuration not stated), with 15.99%; and `CN(C)C(=O)c1ccccc1NC(=O)N[C@@H]1c2ccccc2C[C@@H]1O`, with 48.9%. Then `OC(CN1CCN(Cc2cccnc2)CC1)c1cccs1` (configuration not stated), with 10.1%.

As for `Cc1cc(Cc2ccc(S(=O)(=O)N3CCOCC3)cc2)c(=O)[nH]n1`, the INHIBITION was determined as 19.8%. In the case of `O=C(O)c1cc(-c2cncnc2)cc(S(=O)(=O)N2CCCCCC2)c1`, the INHIBITION is reported as -8%. Then `CSc1ccc(CNC(c2ccc(F)cc2)c2nccn2C)cc1` (configuration not stated), with -1.6%; and `Nc1nccc(N2CCNC(C(=O)NCc3ccccn3)C2)n1` (configuration not stated), with 52.6%; and `c1ccc(Cn2ccnc2CNCC2CCCN2c2cccnn2)cc1` (configuration not stated), with 4.71%. Then `N#CCCCOc1cccnc1NC(=O)Cc1ccccc1F`, with 65.2%; and `OC12CCC(CC1)N(Cc1ccc(F)cc1)C2CN1CCOCC1` (configuration not stated), with 9.36%; and `O=C(O)c1ccc(Cc2cccc(F)c2)nc1`, with 3.48%.

With `Cc1nsc(C(=O)NCCc2cccs2)n1`, the INHIBITION is on record as -12.1%.

Regarding `O=C([C@H]1CCCO1)N1CCC2(CCCN(CCOc3ccccc3)C2)C1` (some centres not stated), the INHIBITION is 12.4%.

`Cc1nnc(NC(=O)NC2CCCc3c2cnn3CCO)s1` (configuration not stated): the INHIBITION is 38%. For `Cc1ccc(C(=O)NCCCN2CCOCC2)c(Cl)c1`, the INHIBITION is recorded as -56.5%. Then `CN1CC2(CCN(Cc3cccnc3)CC2)c2cccc(F)c21`, with -16.9%; and `CN1CC(=O)N(c2cccc(F)c2)CC12CCN(Cc1cncn1C)C2` (configuration not stated), with -15.7%; and `CCc1noc(CN2CCC(C(=O)Nc3cnn(CC)c3)CC2)n1`, with 5.9%. The figure for `Cn1cc(NC(=O)NCc2ccoc2)ccc1=O` is 47.4%; for `Cc1ccccc1-n1cc(-c2ccnc(N3CCCC(CN)C3)n2)cn1` (configuration not stated) it is -29.6%; for `CN(C)C(=O)CNC(=O)c1cc2c(s1)CCN2S(C)(=O)=O` it is 26.3%.

Consider `Cc1nc(N)ccc1CC1COc2ccccc2C1` (configuration not stated), for which the INHIBITION is on record as -27.9%. The figure for `Cc1cccnc1NCCNC(=O)[C@H]1CNC[C@@H](C(=O)N2CCCC2)C1` is 18.5%; for `O=C(NCc1ccc(-n2cncn2)nc1)c1cnccn1` it is 48.3%; for `CCc1nc(CSCc2csc(CS(C)(=O)=O)n2)cs1` it is -29.2%.

As to `O=C(NC1CCCC1)N1CCC2(CC1)CC(Oc1cccnc1)CO2` (configuration not stated), the INHIBITION is 9.63%. The figure for `NC(=O)c1cccc(CCNCc2cnc(C3CCC3)s2)c1` is 82.5%. As to `COc1c(C)cnc(CSc2nnc(C)s2)c1C`, the INHIBITION was -40.3%.

With `COc1cc(CSc2nnc(N)n2C2CC2)ccc1SC`, the INHIBITION is 0.348%. In the case of `O=C(C1CCOC1)N1C[C@H]2CN(c3ccccc3)C(=O)[C@H]2C1` (some centres not stated), the INHIBITION amounted to 52.6%. With `Cc1ncc(CNCC(=O)NCC(F)(F)F)n1-c1ccccc1`, the INHIBITION is reported as 41.5%. The figure for `CC(C)c1ccc(CN2CCN(C(=O)c3cc(C4CC4)[nH]n3)CC2)cc1` is 60.2%; for `Fc1ccccc1CN1C[C@@H](OCc2ccncc2)[C@H]2OCCC[C@H]21` it is 23.5%. Take `Cc1ccc(CCC(=O)N2CCC(Nc3cccnn3)CC2)cc1`: the INHIBITION amounted to 52.5%. Then `CC(=O)NCCNC(=O)c1nc(C2CC2)n(-c2ccccc2Cl)n1`, with 8.46%; and `Cn1cc(N2CCC3(CCN(S(=O)(=O)C4CC4)C3)C2=O)cn1` (configuration not stated), with 15.1%. Then `Fc1ccc(-c2cnc(CN3CCOC(Cn4cccn4)C3)o2)cc1` (configuration not stated), with -21.8%; and `Cc1cc(C)cc(-c2ccc(CC3(C(=O)O)CCOCC3)cc2)c1`, with 61.4%; and `CC(C)c1cc(C(=O)N2CCN(Cc3ccco3)CC2)n[nH]1`, with 14.3%. Then `OC1(CNCCc2nc3c(s2)CCCC3)CNCCOC1` (configuration not stated), with -12.1%; and `Cc1csc(N2CCN(CC(=O)NC3CCOCC3)CC2C)n1` (configuration not stated), with 45.6%. As for `C=C(C)CN1CCC(NC(=O)Nc2cc(C(N)=O)ccc2OC)CC1`, the INHIBITION is listed as 32.5%. Then `COc1ccc(CN2CCO[C@H]3CN(C4CCC4)CC[C@H]3C2=O)cc1`, with 17.2%; and `COCC1CN(C(=O)c2ccoc2)Cc2cnn(CC3CCOCC3)c21` (configuration not stated), with 51.4%. In the case of `CC(C)Cc1noc(CN(C)c2cc(N(C)C)ncn2)n1`, the INHIBITION is listed as -8.75%. Then `CC(C)C1COC2(CCN(Cc3ccco3)CC2)C1` (configuration not stated), with -2.35%.

For the compound `O=C(C1CCCC1)N1CCCC(c2cccc(-n3ccnc3)n2)C1` (configuration not stated), the INHIBITION is 63.4%. Then `c1cncc(C[C@@H]2CC[C@H](CN3CCCOCC3)O2)c1`, with -13.1%.

On to `CCc1cnc(N)nc1NCCCn1cc(Cl)cn1`, for which the INHIBITION is recorded as 64.1%. In the case of `CN(C)C[C@H]1OC[C@@H]2CCN(C(=O)c3ccco3)C[C@@H]21`, the INHIBITION came to -4.56%. The figure for `N#CCCN(Cc1ccco1)C(=O)CN1CCCC1c1cccs1` (configuration not stated) is 29.4%; for `Cc1ccc(CN(CCCn2ccnc2)Cc2cccs2)s1` it is 82.1%. Then `CC(NC(=O)CSCC#N)c1ccc(Cl)cc1` (configuration not stated), with 34.7%; and `Cn1cc(C(=O)NC(Cn2cccn2)C(C)(C)C)cn1` (configuration not stated), with 35.2%.

Turning to `CC(C)Nc1ncnc2c1CCN(Cc1nccn1C)CC2`, the INHIBITION worked out at 24.9%. Then `CCCC(=O)N1CCN(CC(O)COCC)CC1` (configuration not stated), with -2.53%; and `Cc1nc(N2CCN(C(=O)NCc3cscn3)CC2)sc1C`, with 43.9%.
